The values that follow come from the supplement of paper PMC6522484.

± gives the standard deviation of the averaged measurements.

In experiment [1] the test system is DLD1. The experiment is described as follows: cell viability (CellTiter-Glo) relative to plate median (fraction of plate median); higher = more viable cells. The conditions noted are these: 10 µM, treatment time 24 h. The procedure, abridged: (§1)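 Kinase inhibitor library compounds were added at a final 10 µM for 24 h to colorectal cancer cells in 384-well plates, 24 h after seeding. The cells stably expressed lentiviral TCF/Wnt firefly luciferase reporters. Firefly luciferase and CellTiterGlo luminescence came from parallel plates, and each well was normalised to its plate median (webcellHTS2, additive, untransformed), averaged over two independent replicates.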
(In general: Cellular ATP, detected with luciferase, serves as a proxy for viable cell number.)

Experiment [2] has as its system HCT116. The description is as above. The settings on record: 10 µM; treatment time 24 h; reporter: TCF4/Wnt. Put shortly: as §1
For experiment [3], the system named is SW480. Described as above. The conditions noted are these: 10 µM; treatment time 24 h; reporter: 7TFP. The procedure, abridged:
as §1

Experiment [4] has as its system DLD1. As to the kind of experiment: TCF/Wnt firefly luciferase reporter signal relative to plate median (fraction of plate median); higher = higher Wnt reporter signal. The settings on record: 10 µM, treatment time 24 h. The procedure, abridged: as §1
Background: Reporter assays use an easily measured gene product as a stand-in for the process of interest.

For experiment [5], the system named is HCT116. The experiment is described as above. The settings on record: 10 µM; treatment time 24 h; reporter: TCF4/Wnt. The procedure, abridged:
as §1

The subject of experiment [6] is SW480. Described as above. The conditions noted are these: 10 µM; treatment time 24 h; reporter: 7TFP. The procedure, abridged: as §1

Take `CC(C)n1nc(-c2ccc3oc(N)nc3c2)c2c(N)ncnc21`: the cell viability was 0.832 ± 0.15 in the experiment with DLD1 [1] (reporter: 7TFP), 0.916 ± 0.016 in the experiment with DLD1 [1] (reporter: TCF4/Wnt), 0.624 ± 0.1 with HCT116 [2] and 1.04 ± 0.072 in the experiment with SW480 [3]. Moreover, the “TCF/Wnt firefly luciferase reporter signal” value was determined as 0.341 ± 0.062 in the experiment on DLD1 [4] (reporter: 7TFP), 0.509 ± 0.071 in the experiment on DLD1 [4] (reporter: TCF4/Wnt), 0.569 ± 0.26 in the experiment on HCT116 [5] and 0.704 ± 0.15 in the experiment on SW480 [6].

Take `O=C(c1ccc(/C=C/c2n[nH]c3ccccc23)cc1)N1CCNCC1`: the cell viability amounted to 1.16 ± 0.021 in the experiment on DLD1 [1] (reporter: 7TFP), 1.14 ± 0.071 in the experiment on DLD1 [1] (reporter: TCF4/Wnt), 0.944 ± 0.093 with HCT116 [2] and 1.09 ± 0.035 in the experiment on SW480 [3]. Also, the “TCF/Wnt firefly luciferase reporter signal” value in the experiment on DLD1 [4] (reporter: 7TFP) worked out at 1.26 ± 0.6; in the experiment on DLD1 [4] (reporter: TCF4/Wnt) it was 1.46 ± 0.65; in the experiment on HCT116 [5], 1.45 ± 0.45; in the experiment with SW480 [6], 1.53 ± 0.2.

On to `O=C(NC1CCNCC1)c1n[nH]cc1NC(=O)c1c(Cl)cccc1Cl`, for which the cell viability was 1.16 ± 0.33 in the experiment with DLD1 [1] (reporter: 7TFP), 1.16 ± 0.18 with DLD1 [1] (reporter: TCF4/Wnt), 0.793 ± 0.16 in the experiment with HCT116 [2] and 1.31 ± 0.17 in the experiment with SW480 [3]. For the same compound, the “TCF/Wnt firefly luciferase reporter signal” value stood at 0.517 ± 0.1 in the experiment with DLD1 [4] (reporter: 7TFP), 0.797 ± 0.67 in the experiment with DLD1 [4] (reporter: TCF4/Wnt), 0.226 ± 0.018 with HCT116 [5] and 0.798 ± 0.074 in the experiment on SW480 [6].

In the case of `CNC(=O)c1cc(COc2nnc(Nc3ccc(Cl)cc3)c3ccoc23)ccn1` [Telatinib (BAY 57-9352)], the cell viability in the experiment on DLD1 [1] (reporter: 7TFP) stood at 1.13 ± 0.23; in the experiment on DLD1 [1] (reporter: TCF4/Wnt), 0.987 ± 0.033; with HCT116 [2], 1.05 ± 0.079; with SW480 [3], 0.972 ± 0.024. Besides, the “TCF/Wnt firefly luciferase reporter signal” value with DLD1 [4] (reporter: 7TFP) came out at 1.32 ± 0.05; in the experiment with DLD1 [4] (reporter: TCF4/Wnt), 1.09 ± 0.13; with HCT116 [5], 1.08 ± 0.25; with SW480 [6], 1.08 ± 0.14.

In the case of `COCC(=O)NC/C=C/c1ccc2ncnc(Nc3ccc(Oc4ccc(C)nc4)c(C)c3)c2c1`, the cell viability in the experiment with DLD1 [1] (reporter: 7TFP) came out at 0.964 ± 0.14; in the experiment with DLD1 [1] (reporter: TCF4/Wnt), 1.035 ± 0.0071; in the experiment on HCT116 [2], 1.06 ± 0.014; in the experiment with SW480 [3], 0.952 ± 0.059. For the same compound, the “TCF/Wnt firefly luciferase reporter signal” value in the experiment on DLD1 [4] (reporter: 7TFP) came out at 1.18 ± 0.064; in the experiment on DLD1 [4] (reporter: TCF4/Wnt), 1.19 ± 0.17; in the experiment on HCT116 [5] it was 0.786 ± 0.27; with SW480 [6] it was 0.927 ± 0.43.

`CN(C)C1CCN(C(=O)c2ccc(NC(=O)Nc3ccc(-c4nc(N5CCOCC5)nc(N5CCOCC5)n4)cc3)cc2)CC1`: the cell viability in the experiment on DLD1 [1] (reporter: 7TFP) was found to be 1.1 ± 0.17; in the experiment on DLD1 [1] (reporter: TCF4/Wnt), 1.05 ± 0.081; with HCT116 [2], 0.649 ± 0.051; with SW480 [3] it was 1.17 ± 0.05. Also, the “TCF/Wnt firefly luciferase reporter signal” value in the experiment with DLD1 [4] (reporter: 7TFP) worked out at 0.947 ± 0.076; in the experiment with DLD1 [4] (reporter: TCF4/Wnt) it was 0.933 ± 0.073; in the experiment on HCT116 [5], 0.611 ± 0.23; in the experiment with SW480 [6], 0.958 ± 0.1.

With `Nc1ccc(C(=O)Nc2cccc(-c3nc(N4CCOCC4)c4oc5ncccc5c4n3)c2)cn1`, the cell viability in the experiment with DLD1 [1] (reporter: 7TFP) is 0.832 ± 0.044; with DLD1 [1] (reporter: TCF4/Wnt), 0.858 ± 0.025; in the experiment on HCT116 [2], 0.819 ± 0.049; with SW480 [3] it was 1.004 ± 0.0078. In addition, the “TCF/Wnt firefly luciferase reporter signal” value was determined as 0.758 ± 0.033 with DLD1 [4] (reporter: 7TFP), 0.654 ± 0.069 in the experiment on DLD1 [4] (reporter: TCF4/Wnt), 0.591 ± 0.2 in the experiment on HCT116 [5] and 0.827 ± 0.4 in the experiment on SW480 [6].

For `NC(=O)Nc1cc(-c2cccc(F)c2)sc1C(=O)N[C@H]1CCCNC1`, the cell viability with DLD1 [1] (reporter: 7TFP) was 0.645 ± 0.073; in the experiment on DLD1 [1] (reporter: TCF4/Wnt), 0.679 ± 0.04; in the experiment on HCT116 [2], 0.293 ± 0.12; in the experiment on SW480 [3], 0.838 ± 0.13. The “TCF/Wnt firefly luciferase reporter signal” value came out at 0.667 ± 0.19 in the experiment with DLD1 [4] (reporter: 7TFP), 0.829 ± 0.15 in the experiment on DLD1 [4] (reporter: TCF4/Wnt), 0.436 ± 0.15 in the experiment on HCT116 [5] and 0.982 ± 0.14 in the experiment on SW480 [6].

Turning to `CNC(=O)c1nn(C)c2c1C(C)(C)Cc1cnc(Nc3ccc(N4CCN(C)CC4)cc3)nc1-2`, the cell viability is 1.02 ± 0.2 in the experiment on DLD1 [1] (reporter: 7TFP), 0.941 ± 0.049 in the experiment with DLD1 [1] (reporter: TCF4/Wnt), 0.659 ± 0.18 in the experiment with HCT116 [2] and 1.14 ± 0.099 with SW480 [3]. Moreover, the “TCF/Wnt firefly luciferase reporter signal” value came out at 0.274 ± 0.088 in the experiment on DLD1 [4] (reporter: 7TFP), 0.3665 ± 0.0035 with DLD1 [4] (reporter: TCF4/Wnt), 0.146 ± 0.022 in the experiment on HCT116 [5] and 0.845 ± 0.096 with SW480 [6].
